Results published in PubChem BioAssay (NCI).
This is part of a sample that, as a whole, favours compounds with a hit. Of some 79,000 tested, about 15% had one in any assay. The source made the active and inactive calls. Cut-off read from the data, not from the text of the source: active = growth inhibition above about 70%; inactive = the rest.

Tests used:
[1] = NCI Yeast Anticancer Drug Screen. Data for the rad52 strain (AID 147);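 note: 0% = growth of vehicle-treated control cultures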; conditions: S. cerevisiae rad52 mutant growth inhibition, stronger effect = higher value
Summary of the method: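 DNA repair-defective yeast; compound exposure; growth scored against vehicle controls.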

[2] = NCI Yeast Anticancer Drug Screen. Data for the wt1 strain (AID 149);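 note: 0% = growth of vehicle-treated wt1 cultures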; conditions: S. cerevisiae wt1 strain (SPY 50644) growth inhibition, stronger effect = higher value
Summary of the method: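 Measured: growth of wt1 yeast under compound versus vehicle treatment, reported as inhibition.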

[3] = NCI Yeast Anticancer Drug Screen. Data for the mgt1 strain (AID 153); conditions: S. cerevisiae mgt1 mutant growth inhibition, stronger effect = higher value
Summary of the method: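 Growth inhibition relative to vehicle controls was scored for the mgt1 yeast strain after compound exposure.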

[4] = NCI Yeast Anticancer Drug Screen. Data for the rad50 strain (AID 155);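 note: 0% = growth of vehicle-only cultures of the same strain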; conditions: S. cerevisiae rad50 strain growth inhibition, stronger effect = higher value
Summary of the method: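 Growth of the mutant yeast was measured after compound exposure and referenced to vehicle-treated cultures.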

[5] = NCI Yeast Anticancer Drug Screen. Data for the mec2-1 strain (AID 157); conditions: S. cerevisiae mec2-1 strain, stronger effect = higher value
Summary of the method: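 Growth inhibition is read against vehicle-treated controls after compound exposure of the mec2-1 yeast strain, which is defective in DNA damage repair or cell cycle control.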

[6] = NCI Yeast Anticancer Drug Screen. Data for the rad14 strain (AID 159);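 note: 0% = growth of vehicle-treated control cultures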; conditions: S. cerevisiae rad14 strain growth inhibition, stronger effect = higher value
Summary of the method: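 Here, inhibition of yeast growth was measured after compound exposure, using a strain with a genetic defect in DNA damage repair and vehicle-treated cultures as the reference.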

[7] = NCI Yeast Anticancer Drug Screen. Data for the sgs1 mgt1 strain (AID 161);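 note: 0% = growth of cultures given vehicle only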; conditions: S. cerevisiae sgs1 mgt1 strain, stronger effect = higher value
Summary of the method: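 This yeast growth screen uses a strain with defined DNA-repair lesions; compound-treated growth is compared with vehicle-treated growth.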

[8] = NCI Yeast Anticancer Drug Screen. Data for the CLN2oe strain (AID 163);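 note: 0% = growth of vehicle-only control cultures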; conditions: S. cerevisiae CLN2oe strain, stronger effect = higher value
Summary of the method: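 Compound-treated yeast; growth vs vehicle ctrl = % inhibition. Genetically altered strain (cell-cycle control).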

[9] = NCI Yeast Anticancer Drug Screen. Data for the cln2 rad14 strain (AID 165);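 note: 0% = growth equal to vehicle treated cultures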; conditions: S. cerevisiae cln2 rad14 strain, stronger effect = higher value
Summary of the method: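 Growth inhibition, relative to vehicle-treated controls, is the read-out. The test organism is a yeast strain with defined genetic alterations, cln2 rad14.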

[10] = NCI Yeast Anticancer Drug Screen. Data for the bub3 strain (AID 167); conditions: S. cerevisiae bub3 mutant strain, stronger effect = higher value
Summary of the method: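 Whole-cell yeast assay. The mutant strain was incubated with compounds, and growth inhibition was determined by comparison with vehicle-treated cells.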

[11] = NCI Yeast Anticancer Drug Screen. Data for the wt2 strain (AID 169);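 note: 0% = growth of vehicle-treated yeast cultures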; conditions: S. cerevisiae wt2 strain growth inhibition, stronger effect = higher value
Summary of the method: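 Compound exposure of yeast; growth compared with vehicle controls; inhibition reported.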

[12] = NCI Yeast Anticancer Drug Screen. Data for the mlh1 strain (AID 171);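 note: 0% = growth of vehicle-treated control cultures of the same strain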; conditions: S. cerevisiae mlh1 strain growth inhibition, stronger effect = higher value
Summary of the method: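 Compounds are applied to a genetically altered yeast strain, and its growth is compared with that of vehicle-treated cultures to give percent inhibition.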

[13] = NCI Yeast Anticancer Drug Screen. Data for the sgs1 strain (AID 173);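 note: 0% = growth of vehicle-only control cultures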; conditions: S. cerevisiae sgs1 mutant, stronger effect = higher value
Summary of the method: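 Compounds applied to genetically altered yeast; growth compared with vehicle-treated cultures to give % inhibition.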

[14] = NCI Yeast Anticancer Drug Screen. Data for the mlh1 rad18 strain (AID 175); conditions: S. cerevisiae mlh1 rad18 strain growth inhibition, stronger effect = higher value
Summary of the method: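 Cells of a genetically altered yeast strain, deficient in DNA damage repair, were treated with compound. Their growth was then compared with that of vehicle-treated cultures to give inhibition.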

[15] = NCI Yeast Anticancer Drug Screen. Data for the rad18 strain (AID 177); conditions: S. cerevisiae rad18 mutant growth inhibition, stronger effect = higher value
Summary of the method: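 Compounds are applied to a repair-deficient yeast strain, and growth is compared with that of vehicle-treated cultures to give percent inhibition.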

[16] = NCI Yeast Anticancer Drug Screen. Data for the rad50EPP+ strain (AID 151);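 note: 0% = growth of vehicle-treated control cultures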; conditions: S. cerevisiae rad50 mutant strain, stronger effect = higher value
Summary of the method: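 rad50EPP+ yeast treated with test compounds. Readout: growth vs vehicle control.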

[17] = at 5.0 µM (retest, dose inferred, filed as 0.5)
[18] = at 50.0 µM (retest, dose inferred, filed as 5.0)

Measured: growth inhibition

S=P(N1CC1)(N1CC1)N1CC1
inactive: [1]; at 1.2 µM -1% | [1]; at 3.7 µM 2% | [1]; at 11.0 µM 3% | [1]; at 33.0 µM 4% | [1]; at 100.0 µM 16% | [2]; at 1.2 µM -3% | [2]; at 3.7 µM -3% | [2]; at 11.0 µM -2% | [2]; at 33.0 µM -2% | [2]; at 100.0 µM -22% | [3]; at 1.2 µM -5% | [3]; at 3.7 µM -2% | [3]; at 11.0 µM -1% | [3]; at 33.0 µM -1% | [3]; at 100.0 µM -1% | [4]; at 1.2 µM -3% | [4]; at 3.7 µM 0% | [4]; at 11.0 µM 4% | [4]; at 33.0 µM 6% | [4]; at 50.0 µM 28.6% | [4]; at 100.0 µM 23% | [5]; at 1.2 µM -5% | [5]; at 3.7 µM -3% | [5]; at 11.0 µM -1% | [5]; at 33.0 µM -2% | [5]; at 50.0 µM -0.7% | [5]; at 100.0 µM 5% | [6]; at 1.2 µM 0% | [6]; at 3.7 µM 3% | [6]; at 11.0 µM 5% | [6]; at 33.0 µM 9% | [6]; at 100.0 µM 20% | [7]; at 50.0 µM 30.1% | [8]; at 1.2 µM -4% | [8]; at 3.7 µM 0% | [8]; at 11.0 µM -6% | [8]; at 33.0 µM -10% | [8]; at 100.0 µM -3% | [9]; at 50.0 µM 6.4% | [10]; at 1.2 µM -3% | [10]; at 3.7 µM -2% | [10]; at 11.0 µM 0% | [10]; at 33.0 µM -6% | [10]; at 50.0 µM 13.8% | [10]; at 100.0 µM -11% | [11]; at 1.2 µM -1% | [11]; at 3.7 µM -2% | [11]; at 11.0 µM -2% | [11]; at 33.0 µM -17% | [11]; at 100.0 µM 2% | [12]; at 1.2 µM 0% | [12]; at 3.7 µM -1% | [12]; at 11.0 µM -2% | [12]; at 33.0 µM 1% | [12]; at 100.0 µM 7% | [13]; at 1.2 µM -2% | [13]; at 3.7 µM -4% | [13]; at 11.0 µM -2% | [13]; at 33.0 µM 3% | [13]; at 100.0 µM 20% | [14]; at 50.0 µM -2.75% | [15]; at 1.2 µM -3% | [15]; at 3.7 µM -1% | [15]; at 11.0 µM 6% | [15]; at 33.0 µM 24%
active: [15]; at 100.0 µM 78%

CN(Cc1cnc2nc(N)nc(N)c2n1)c1ccc(C(=O)NC(CCC(=O)O)C(=O)O)c2ccccc12 (stereo not drawn)
inactive: [1]; at 1.2 µM 16% | [1]; at 3.7 µM 24% | [1]; at 11.0 µM 66% | [2]; at 1.2 µM 12% | [2]; at 3.7 µM 17% | [2]; at 11.0 µM 28% | [2]; at 33.0 µM 69% | [16]; at 1.2 µM 5% | [16]; at 3.7 µM 24% | [16]; at 11.0 µM 41% | [16]; at 33.0 µM 57% | [4]; at 1.2 µM -2% | [4]; at 3.7 µM 22% | [4]; [17] -4% | [4]; at 11.0 µM 60% | [5]; at 1.2 µM 17% | [7]; [17] 27% | [8]; at 1.2 µM -14% | [8]; at 3.7 µM -12% | [8]; at 11.0 µM -28% | [8]; at 33.0 µM 7% | [8]; at 100.0 µM 58% | [9]; [17] -6% | [9]; [18] 45% | [9]; at 50.0 µM 35.1% | [10]; at 1.2 µM -5% | [10]; at 3.7 µM -7% | [10]; [17] -49% | [10]; at 11.0 µM 2% | [10]; at 33.0 µM 57% | [11]; at 1.2 µM -50% | [11]; at 3.7 µM -45% | [11]; at 11.0 µM -4% | [11]; at 33.0 µM 39% | [12]; at 1.2 µM 17% | [12]; at 3.7 µM 32% | [12]; at 11.0 µM 42% | [12]; at 33.0 µM 66% | [13]; at 1.2 µM 26% | [13]; at 3.7 µM 36% | [13]; at 11.0 µM 58% | [14]; [17] -13% | [15]; at 1.2 µM 17% | [15]; at 3.7 µM 25% | [15]; at 11.0 µM 38%
active: [1]; at 33.0 µM 90% | [1]; at 100.0 µM 93% | [2]; at 100.0 µM 90% | [16]; at 100.0 µM 79% | [4]; at 33.0 µM 89% | [4]; [18] 80% | [4]; at 50.0 µM 81.2% | [4]; at 100.0 µM 92% | [5]; at 3.7 µM 72% | [5]; [17] 72% | [5]; at 11.0 µM 92% | [5]; at 33.0 µM 95% | [5]; [18] 94% | [5]; at 50.0 µM 87.2% | [5]; at 100.0 µM 96% | [7]; [18] 71% | [7]; at 50.0 µM 72.7% | [10]; [18] 72% | [10]; at 50.0 µM 80.3% | [10]; at 100.0 µM 84% | [11]; at 100.0 µM 78% | [12]; at 100.0 µM 83% | [13]; at 33.0 µM 82% | [13]; at 100.0 µM 85% | [14]; [18] 72% | [15]; at 33.0 µM 79% | [15]; at 100.0 µM 89%
